The text below walks through data of PubChem BioAssay AID1347416 (National Center for Advancing Translational Sciences (NCATS), 2020).

Among all 4,100 compounds or so, about 1,600 (39%) were called active. Another 25% or so got no clear call; they are omitted. Calls follow the shape of the dose curve; as a rule, active = well fitted inhibition curve with a large enough effect; inconclusive = small, poorly fitted or top-dose-only effect; inactive = no such curve, though single readings can be large or run the other way. The list shows a part of the results.
Potency is read from the fitted curve at half-maximal effect.

This assay is described as follows: qHTS Validation assay for Inhibitors of Plasmodium falciparum Dd2 growth in vitro. Also: nearly all actives have a fitted effect of over 70% in size. The following applies: P. falciparum Dd2 in RBCs, SYBR Green growth, 72 h; series mostly up to 28.7 µM. The procedure, abridged:
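P. falciparum Dd2-infected red blood cells (2.5% hematocrit, 0.3% parasitemia) grown 72 h at 37 °C under 5% O2 with compounds in a titration, 29 uM to 0.5 nM final. Growth read as SYBR Green-1 fluorescence after ~16 h lysis; artesunate 300 nM as positive control.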
In general terms: qHTS replaces the single test concentration by a dilution series.
Consider `COc1ccc(N2Cc3c(ncnc3N3CCN(Cc4ccccc4)CC3)N(C)CC2=O)cc1`, for which the Potency result was “inactive”.

In the case of `CCCc1noc(-c2cn(C3CCN(C(=O)Cc4cccc(F)c4)CC3)nn2)n1`, the Potency result is “inactive”.

Take `O=C(c1cccc(Cl)c1)N1CCC(c2nc3c(nnn3Cc3ccc(F)cc3F)c(=O)[nH]2)CC1`: the Potency was 5.96 µM (active).

As to `COCCOc1cc(-c2noc([C@@H]3CCCN3CC3CC3)n2)ccn1`, the Potency was 15.3 µM (active).

`Cc1noc(C)c1-c1cc2c(cc(C)n2CCN(C)C)c(-c2cccc(O)c2)n1`: the Potency is 17.2 µM (active).

With `CC(Oc1ccccc1)C(=O)Nc1cnc(-c2cccc(Cl)c2)nc1` (stereo not given), the Potency entry is “inactive”.

On to `CC(=O)c1c(C)[nH]c(C(=O)COc2ccc3ccc(=O)oc3c2)c1C`, for which the Potency result is “inactive”.

In the case of `Cc1ccc(-c2nnc(Nc3ccc(OCC(N)=O)cc3)c3ccccc23)cc1S(=O)(=O)NCC1CCCO1` (stereo not given), the Potency is 4.73 µM (active).

For `CCCn1nnc(NC(=S)NC(=O)Cc2ccccc2)n1`, the Potency result is “inactive”.

Take `Cc1ccc(OCC(=O)N2CCC(c3noc(-c4ccccn4)n3)C2)cc1` (stereo not given): the Potency result was “inactive”.

As to `Cn1cnc(S(=O)(=O)N2CCCOCCNC(=O)[C@@H]3CCC[C@@H]32)c1`, the Potency entry is “inactive”.

Take `COc1ccccc1CNC(=O)c1cc2c(s1)CCN(C(=O)c1ccc(C)cc1)C2`: the Potency result was “inactive”.

For the molecule `O=C(c1cccs1)c1cn(CCOc2ccc(Cl)cc2)c2ccccc12`, the Potency is 5.96 µM (active).

Consider `N=c1c2c(n(Cc3ccc(F)cc3)c3c1CCC3)CCCC2`, for which the Potency is 2.99 µM (active).

For the molecule `O=C1NC2(CCN(C(=O)c3ccc(C(F)(F)F)cc3)CC2)COc2ccccc21`, the Potency is 8.41 µM (active).

`CCCOc1cccc(C2c3c(oc4cc(C)c(C)cc4c3=O)C(=O)N2CCCN2CCOCC2)c1` (stereo not given): the Potency was 13.3 µM (active).

In the case of `O=C(NC1CCCc2c1[nH]c1ccccc21)c1ccccc1` (stereo not given), the Potency result is “inactive”.

Take `Cc1cc(C(C)c2ccccc2)c(O)c(CN2CCOCC2)c1C` (stereo not given): the Potency is 2.99 µM (active).

Turning to `OC(c1cc(-c2ccc(C(F)(F)F)cc2)nc(C(F)(F)F)c1)C1CCCCN1` (stereo not given), the Potency is 0.15 µM (active).

Turning to `CN1C(=O)[C@H]2CN(Cc3ccc(C#N)cc3)C[C@H]2C1=O`, the Potency result was “inactive”.

On to `Cc1ncsc1CN1CCCN(Cc2ccncc2)C(c2ccccc2)CC(=O)NCC1` (stereo not given), for which the Potency was 8.41 µM (active).

Consider `Cc1ccc(CNC(=O)NCCc2ncc(C)n2Cc2ccc(F)cc2)cc1`, for which the Potency result was “inactive”.

In the case of `CCN1CCN(Cc2ccc(NC(=O)c3cc(NC(=O)c4cnn(-c5ccccc5)c4N)cc(OC)c3)cc2C(F)(F)F)CC1`, the Potency was 2.11 µM (active).

In the case of `COc1ccc(C(=O)NCc2nnc3c(-c4nc(C5CC5)no4)cccn23)c(C)c1`, the Potency entry is “inactive”.

For `CCOC(=O)N1CCc2c(sc3c2c(=O)n(Cc2ccccc2)c(=O)n3Cc2ccccc2Cl)C1`, the Potency was 4.73 µM (active).

As for `CN1c2cc(C(=O)NCc3ccc(F)cc3)ccc2C(=O)N2CCCCCC21` (stereo not given), the Potency entry is “inactive”.

Consider `CCn1cc(C(=O)N[C@@H](CCSC)C(=O)NC(C)(C)CO)c(=O)c2cc3c(cc21)OCO3`, for which the Potency is 2.99 µM (active).

`O=C(c1ccccc1OCC1CCCN(Cc2ccncc2F)C1)N1CCCC1` (stereo not given): the Potency was 10.6 µM (active).

On to `O=C1NC2(CCN(Cc3ccc(OC(F)(F)F)cc3)C2)OCc2ccccc21` (stereo not given), for which the Potency result is “inactive”.

For the molecule `CC(=O)N1CCc2c(sc3c2c(=O)n(Cc2ccccc2)c(=O)n3CC(=O)NCC2CCCO2)C1` (stereo not given), the Potency result was “inactive”.

`CCn1nccc1C(=O)N1CCCC(n2cc(-c3nc(-c4ccccc4)no3)nn2)C1` (stereo not given): the Potency entry is “inactive”.

`COc1ccc(-c2cc3c(=O)n(CCNC(=O)c4ccc(N(C)C)cc4)ccn3n2)cc1`: the Potency entry is “inactive”.

On to `CCOC(=O)c1ccc2c(c1)N(CC(=O)N(C)c1ccccc1)C(=O)c1ccccc1S2`, for which the Potency is 10.6 µM (active).

Consider `Cc1nc(-c2ccc(F)cc2)n(CC(=O)Nc2cccc(Cl)c2)c(=O)c1CCO`, for which the Potency is 15 µM (active).

Take `COc1ccc(N2C(N)=NC(N)=NC2(C)C)cc1`: the Potency entry is “inactive”.

Consider `CCC(C)(C)n1nnnc1C(c1cccnc1)N1CCN(c2cccc(C(F)(F)F)c2)CC1` (stereo not given), for which the Potency is 6.68 µM (active).

On to `CC(C)NC(=O)N1CCN(S(=O)(=O)c2ccccc2)[C@@H](C(=O)N[C@H](Cc2c[nH]c3ccccc23)C(N)=O)C1`, for which the Potency result is “inactive”.

With `CC1CCN(S(=O)(=O)c2ccc(NC(=O)c3ccco3)cc2)CC1`, the Potency result was “inactive”.

As to `O=C(NCc1ccco1)c1cc(-c2ccncc2)nc2ccccc12`, the Potency is 5.96 µM (active).

In the case of `O=C(CCS(=O)(=O)c1cc(Br)cc2c1N(C(=O)C1CC1)CC2)N1CCN(c2cccc(Cl)c2)CC1`, the Potency is 13.3 µM (active).

`Nc1cc2ccncc2c2ccccc12`: the Potency was 0.266 µM (active).

In the case of `O[C@H]1CC[C@@H](Cc2cc(COc3ccccc3)on2)O[C@@H]1CNCc1cccc(Cl)c1`, the Potency is 2.11 µM (active).

As to `COc1ccc2c(c1)C1(Nc3ccccc3-c3nc4ccccc4n31)C(=O)N2` (stereo not given), the Potency is 0.596 µM (active).

In the case of `COc1ccc(-c2nc(Cn3c(SCc4ccccc4F)nc4ccncc43)c(C)o2)cc1OC`, the Potency is 8.41 µM (active).

`NC(Cc1ccccc1)C(=O)N1CCC2(CC1)CN(C(=O)c1ccc(Cl)cc1)CCO2` (stereo not given): the Potency was 0.842 µM (active).

With `Cc1c(C#N)c(N)nc(Cl)c1C#N`, the Potency result is “inactive”.

As to `Cc1cccn2c(=O)c3cc(C(=O)NCCc4ccc(S(N)(=O)=O)cc4)n(C)c3nc12`, the Potency result is “inactive”.

With `Cc1cn2nc(C(=O)NCc3ccccc3F)cc2c(N(C)Cc2ccccc2)n1`, the Potency result is “inactive”.

As to `O=C(Nc1sc2c(c1C(=O)NCc1ccco1)CCCC2)c1cc(=O)c2ccccc2o1`, the Potency is 10.6 µM (active).

For `CCNC(=O)N1CC[C@H]2CC(=O)N([C@H](C(N)=O)C(C)C)CC[C@H]2C1`, the Potency result was “inactive”.

With `c1ccc(-c2nc(-c3ccncc3)no2)c(OC2CCN(C3CCCC3)C2)c1` (stereo not given), the Potency is 15 µM (active).

For the molecule `CN(C)CC(O)COc1ccc(C(C)(C)c2ccc(OCC(O)CN(C)C)cc2)cc1` (stereo not given), the Potency is 8.41 µM (active).

For the molecule `COc1cc(OC)cc(-c2cc3nc4c(c(N5CCN(c6ncccn6)CC5)n3n2)CCCC4)c1`, the Potency was 4.22 µM (active).

In the case of `CC(C)CN1C(=O)c2cccn2CC1C(=O)O` (stereo not given), the Potency result was “inactive”.

Take `COc1cc(Br)c(C2CC(=O)Nc3cc4c(cc32)OCCO4)cc1OC` (stereo not given): the Potency is 2.37 µM (active).

Regarding `N#Cc1cccc(-c2cn3c(n2)N(C(=O)CC2CCCC2)CCC3)c1`, the Potency entry is “inactive”.

In the case of `COc1ccc(-c2cc(C(F)(F)F)nc(SCCC(=O)Nc3cc(C)ccc3O)n2)cc1`, the Potency was 1.88 µM (active).

On to `COc1ccccc1N1CCN(C[C@@H]2C=C(C)[C@H](Cc3nnc(-c4cncn4C)o3)C[C@H]2C(C)C)CC1`, for which the Potency was 10.6 µM (active).

On to `C=C(C)COc1ccc(-c2[nH]ncc2Oc2ccccc2OCC)c(O)c1`, for which the Potency is 2.99 µM (active).

With `COCC(=O)N[C@@H]1CN(C(=O)Cc2cccc(OC)c2)CC[C@@H]1c1nc(C)no1`, the Potency result was “inactive”.

In the case of `Cc1cccc(CNCc2ccccc2OCC(O)CN2CCSCC2)c1` (stereo not given), the Potency was 1.5 µM (active).

In the case of `O=C(NNc1nc(-c2ccc(Br)cc2)cs1)c1ccco1`, the Potency is 5.31 µM (active).

Take `Cc1nc2c(c(N3CCCC(COc4cccc(F)c4)C3)n1)CCNCC2` (stereo not given): the Potency is 8.41 µM (active).

`CC(=O)Nc1cccc(-c2cn(C)c(=O)n3cc(COc4ccccc4)nc23)c1`: the Potency entry was “inactive”.

For `CCn1c2c(c(=N)c3c1CCC3)CCCC2`, the Potency was 13.3 µM (active).

On to `CC(C)(C)c1ccc(-c2cc(C[C@H]3CNCC[C@H]3CC(=O)N3CCN(c4ccccn4)CC3)no2)cc1`, for which the Potency was 15 µM (active).

As for `Cc1cc(=O)n(C(C)C(=O)NCc2ccccc2Cl)c2c1c(C)nn2-c1ccccc1` (stereo not given), the Potency result was “inactive”.

Regarding `C/C(=N\NC(=O)c1cccc(Br)c1)c1ccccn1`, the Potency is 4.73 µM (active).

As for `CCOc1cc(NC(=S)NC)c(OCC)cc1NC(=O)c1ccco1`, the Potency entry is “inactive”.

For `Cc1ccc(S(=O)(=O)N2CCC(C(=O)NC3CCCC3)CC2)cc1Cl`, the Potency entry was “inactive”.

Consider `O=c1cc(-c2ccccc2)[nH]c2ccc(F)cc12`, for which the Potency is 5.96 µM (active).

As to `CCN(C(=O)CSc1nc(-c2ccc(C(C)C)cc2)no1)c1cccc(C)c1`, the Potency is 1.06 µM (active).

Take `NC1=NC[C@@H](Cc2ccc(O)cc2)N1CCCCC1CCCCC1`: the Potency was 4.73 µM (active).

For the molecule `CCC(C(=O)Nc1nc(C)c(C)s1)c1ccccc1` (stereo not given), the Potency result is “inactive”.

On to `CCOCCc1nnc(NC(=O)C(=O)c2cc(C)n(-c3ccc(C)c(C)c3)c2C)s1`, for which the Potency result is “inactive”.

As for `CCn1c(SCC(=O)NNC(=O)Cc2ccccc2)nnc1-c1ccncc1`, the Potency entry is “inactive”.

For `CCOc1ccc(CCNC(=O)Nc2ccccc2)cc1OCC`, the Potency was 5.31 µM (active).

Consider `CN(CC1CCOCC1)S(=O)(=O)c1ccc(C(F)(F)F)cc1`, for which the Potency entry is “inactive”.

Consider `CCCCCCCc1c(C)nc(N2CCOCC2)[nH]c1=O`, for which the Potency was 5.31 µM (active).

Regarding `O=C(Cc1ccccc1)N1CCCC2(CC(c3ccccn3)=NO2)C1` (stereo not given), the Potency entry is “inactive”.

For `NNC(=O)CN1C(c2cccc(Cl)c2)=Nc2ccc(Br)cc2C1c1ccccc1` (stereo not given), the Potency is 2.66 µM (active).

Regarding `CCC(=O)N1CCN(C2CCN(Cc3ccccn3)C2=O)CC1` (stereo not given), the Potency entry was “inactive”.

In the case of `Cc1ccccc1Nc1cc(C)c2c(O)cccc2n1`, the Potency is 5.31 µM (active).

For the molecule `CCc1ccc(N2CC(c3noc(-c4nccc5ccccc45)n3)CC2=O)cc1` (stereo not given), the Potency entry is “inactive”.

On to `CC(C)Oc1ccc(C(CCNCc2ccc(O)cc2)c2ccccc2)cc1` (stereo not given), for which the Potency was 0.668 µM (active).

Take `O=C(Nc1ccc(Cl)cc1)Nc1ccc2c(c1)N1CCN=C1S2`: the Potency was 5.31 µM (active).

In the case of `CCOC(=O)c1cccc(NC(=O)N2CC[C@@H](CC(=O)N[C@@H](CO)CC(C)C)[C@@H](CC)C2)c1`, the Potency result is “inactive”.

For `CN1CCN(c2ccc(-c3cccc(N)c3)nn2)CC1`, the Potency result was “inactive”.

`O=C1Nc2ccc(-c3ccc(Cl)cc3)cc2C(=O)N2CCN(C(=O)c3ccccc3)C[C@H]12`: the Potency result was “inactive”.

For `O=C1CC2CCCC(C1)N2C(=O)c1ccc(C(F)(F)F)cc1`, the Potency entry is “inactive”.

In the case of `CCSc1nc2sc3c(c2c(=O)n1-c1ccccc1)CCN(C)C3`, the Potency was 6.68 µM (active).

On to `N#Cc1ccc(CN2C[C@@H]3C(=O)N(CCN4CCc5ccccc5C4)C(=O)[C@@H]3C2)cc1`, for which the Potency result is “inactive”.

In the case of `Cc1cccc(OCC(=O)N2CCC(c3n[nH]c(=O)n3-c3ccccc3)CC2)c1`, the Potency entry is “inactive”.

For the molecule `CCc1noc(-c2cn(C3CCN(C(=O)c4ccc(F)c(F)c4)CC3)nn2)n1`, the Potency entry is “inactive”.

Regarding `CC(C)(C)c1ccc(C(=O)N2CCN(Cc3cc(=O)n4nc(-c5ccccc5F)sc4n3)CC2)cc1`, the Potency entry was “inactive”.
